Screening data (PubChem BioAssay)
The entries come from a sample that favours hits as a whole.
DT40 TDP1 CPT – growth inhibition of DT40 Tdp1-/-;hTDP1 cells with camptothecin (screen for TDP1 inhibitors) | 420,000 compounds, 12% hits | chicken DT40 Tdp1-/-;hTDP1 cells + 20 nM CPT, ATP luminescence, 48 h | Potency, µM (titrated, usually from 46.2 µM), inactives show top-dose activity change, negative = growth inhibition, actives largely listed as inhibitors | AID 686979; further: potency means the concentration at half of the fitted maximal effect; nearly all actives have a fitted effect of over 55% in size
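Cell growth measured by CellTiter-Glo luminescence after a minimum 48 h, 37 C compound exposure with 20 nM CPT in Tdp1-knockout DT40 cells stably expressing hTDP1, seeded 400/well; qHTS titration format.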
HT1080NT lethal – kills 2HG-producing HT-1080-NT fibrosarcoma cells; HT-1080-NT fibrosarcoma viability, CellTiter-Glo ATP luminescence, 48 h; Potency, µM (top dose mostly 46.1 µM), for the others: at the top dose activity, negative = less viability, most hits filed as cytotoxic; 360,000 compounds, 1.6% hits;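 further: NT is the 2HG producing partner of a matched IDH1 knockdown line; potency means the concentration at half of the fitted maximal effect; 0% = DMSO-treated cells and -100% = media-only wells without cells; nearly all actives have a fitted effect of over 55% in size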
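HT-1080-NT; 750 cells/well; 5% FBS RPMI; 48 h compound, 37 degrees C; CellTiter-Glo luminescence; curve fitting and curve-class assignment.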
12-LOX inh – inhibitors of human 12S-lipoxygenase ALOX12; purified 12hLO, xylenol orange hydroperoxide absorbance; Potency, µM (top dose mostly 108 µM), for the others: top-dose activity change, negative = inhibition, most hits filed as inhibitors; 580,000 compounds, 1.1% hits; further: potency means the concentration at half of the fitted maximal effect
Target sequence (P18054 whole entry, looked up): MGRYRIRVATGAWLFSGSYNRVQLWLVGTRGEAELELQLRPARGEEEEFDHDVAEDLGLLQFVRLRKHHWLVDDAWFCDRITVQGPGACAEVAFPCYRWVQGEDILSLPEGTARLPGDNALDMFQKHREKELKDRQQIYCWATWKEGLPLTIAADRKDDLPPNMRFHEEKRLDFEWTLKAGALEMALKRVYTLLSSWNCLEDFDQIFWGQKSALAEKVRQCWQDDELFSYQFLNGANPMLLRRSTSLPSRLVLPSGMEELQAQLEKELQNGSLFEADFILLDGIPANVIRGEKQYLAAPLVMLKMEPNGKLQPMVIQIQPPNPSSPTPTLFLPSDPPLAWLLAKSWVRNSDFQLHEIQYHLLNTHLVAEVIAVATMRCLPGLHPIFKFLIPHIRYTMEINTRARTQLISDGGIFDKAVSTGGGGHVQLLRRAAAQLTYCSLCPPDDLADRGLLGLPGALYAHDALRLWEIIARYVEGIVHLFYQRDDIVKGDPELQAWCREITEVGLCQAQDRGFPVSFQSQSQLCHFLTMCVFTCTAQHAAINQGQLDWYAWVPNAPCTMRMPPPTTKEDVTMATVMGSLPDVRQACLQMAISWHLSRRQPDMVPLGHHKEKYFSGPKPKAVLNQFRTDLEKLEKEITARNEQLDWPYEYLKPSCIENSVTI
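Hydroperoxide product was detected by ferrous iron/xylenol orange as the 573 to 405 nm absorbance ratio. Arachidonic acid at 40 uM (final) was turned over for 30 min at room temperature by 150 nM human 12hLO, pH 7.0 Hepes buffer, after 15 min compound preincubation.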
IL-1B inflam inh – inflammasome signaling inhibition, IL-1 beta readout; THP-1 LPS/ATP IL-1B secretion, AlphaLISA, 16 h; stronger effect = lower value; activity change, % at 57.5 µM; 360,000 compounds, 4.7% hits; AID 743279; in the data active means activity change below about -50%; inconclusive means mostly about -30% to -49%
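THP-1 cells pretreated 1 hr with compounds (up to 57.5 uM final), then stimulated with LPS (250 ng/mL final) plus ATP (1.25 mM final); secreted IL-1B measured by AlphaLISA after 16 hr, decreased signal indicating inhibition.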
DT40 TDP1 no CPT – qHTS for Inhibitors of human tyrosyl-DNA phosphodiesterase 1 (TDP1): qHTS in cells in absence of CPT | DT40 Tdp1-/- hTDP1 cells, no CPT, ATP luminescence, 48 h | Potency, µM (top dose mostly 46.2 µM), for the others: top-dose activity change, negative = growth inhibition, usual class: inhibitors | 420,000 compounds, 15% hits | AID 686978, 2013; further: potency means the concentration at half of the fitted maximal effect; nearly all actives have a fitted effect of over 55% in size
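No-CPT arm: Tdp1-/-;hTDP1 DT40 cells (400/well) plus compounds, incubated ≥48 hr at 37 °C. Readout CellTiter-Glo luminescence.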
HT1080 IDH1KD tx – kills HT-1080 cells with IDH1 knockdown. HT-1080 IDH1 knockdown viability, ATP luminescence, 48 h. Potency, µM (doses to about 46.1 µM), for the others: at the highest dose activity, negative = toxicity, hits mostly cytotoxic. 360,000 compounds, 2% hits;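 further: potency means the concentration at half of the fitted maximal effect; 0% = DMSO wells and -100% = cell-free medium wells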
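% activity derives from luminescence (CellTiter-Glo), normalised to DMSO and no-cell wells. HT-1080-IDH1KD cells, 750/well, had 48 h compound exposure at 37 °C.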
Numbers without * were called inactive; u = inconclusive; x = not tested or not shown; ! = not confirmed by another sample; [ ] = another dose, or the depositor's remark. Unless noted, the call rests on the fitted dose curve; in most records, active means well fitted curve in the direction sought with a large enough effect; inconclusive means small, poorly fitted or top-dose-only effect, or another doubt; inactive means no such curve, though single readings can be large; an effect the other way counts as inactive or inconclusive. Unless noted, on the % scale 0 is the no-effect control and ±100 the full control effect.

SMILES	DT40 TDP1 CPT	HT1080NT lethal	12-LOX inh	IL-1B inflam inh	DT40 TDP1 no CPT	HT1080 IDH1KD tx
O=C(COC(=O)c1ccc2c(c1)-c1ccccc1C2=O)c1cccc([N+](=O)[O-])c1	x	x	4%	x	x	x
Cc1ccc(NC(=O)c2nc[nH]c2C(=O)N[C@H](C)c2ccccc2)cc1	23µM*	-20%	u	u	u	-18%
COc1ccc(-c2ccnc(-n3ncc(C(=O)NCc4cccnc4)c3C3CC3)n2)cc1F	-9%[9.04 µM]	x	0%	x	16µM*	x
N#Cc1cccc(CN2CC[C@H](c3nnc(-c4ccco4)o3)C2)c1	x	x	-2%[176 µM]	x	x	x
CCCc1noc(-c2cn(C3CCN(C(=O)c4cccc(N(C)C)c4)CC3)nn2)n1	x	x	-3%	x	x	x
O=C1C=C(Nc2ccccc2)C(=O)c2ccccc21	13µM*	15µM*	18%	0	u	u
CCOCCN1C(=O)COC[C@@H]1[C@H](O)c1ccc(NC(=O)COC)cc1	x	x	19%[176 µM]	x	x	x
CN(Cc1ccccc1)C1CCc2ccccc21 (stereo not drawn)	x	x	31%[176 µM]	x	x	x
Cc1oncc1C(=O)Nc1ccc(C(F)(F)F)cc1	7.3µM*	u	-30%	-24	9.2µM*	u
Cc1nc(-c2ccccc2F)sc1C(=O)N1CCC(C(=O)O)CC1	x	x	1%	x	x	x
COc1ccc(-c2ccc(F)cc2)cc1[C@H]1[C@H]2C=CC[C@@H](C)[C@@H]2C(=O)N1Cc1ccccc1	u	u	-9%	-5	u	u
Oc1cc2c(cc1O)C(c1ccccc1)CNCC2 (stereo not drawn)	u	-30%	u	-2	26µM*!	-23%
Cc1ccc(-c2nnc(Nc3cccc(O)c3)c3ccccc23)cc1S(=O)(=O)N1CCN(C)CC1	u	x	0%	x	18µM*	x
CNC(=O)COc1cccc(N)c1	x	x	20%	x	x	x
CCn1c(=O)cc(OCC(=O)N2CCN(c3ccc(OC)cc3)CC2)c2ccccc21	21µM*	x	-7%	x	-92%	x
CCC(C)NC(=O)CCn1c(=O)c2cccn2c2ccc(F)cc21 (stereo not drawn)	1%	11%	-3%	-10	-30%	21%
COc1ccc(-c2oc3ncnc(NCCCN4CCOCC4)c3c2-c2ccc(OC)cc2)cc1	u	u	-33%	u	18µM*	u
CCCNC(=O)[C@@H]1CCCN1[C@@H](C(=O)NC)c1ccc(OC)cc1	x	x	10µM*	x	x	x
O=C(Nc1ccc2c(c1)OCCO2)c1ccc(Cl)cc1	u	-4%	9%	-12	21µM*	-1%
COc1cccc(Cn2c(=O)c(-c3cccs3)nc3cnc(N4CCNCC4)nc32)c1	u	x	u	x	18µM*	x
COc1cccc(CNC(=O)C2(C)CCCCC(=O)N2)c1OC (stereo not drawn)	x	x	19%	x	x	x
COc1ccc(CN(Cc2ccccn2)C(=O)CN2C(=O)C(C)Oc3ccccc32)cc1 (stereo not drawn)	u	6%	0%	-5	21µM*	10%
CC1=C(/C=C/C(C)=C/C=C/C(C)=C/CO)C(C)(C)CCC1	u	-4%	3%	-21	21µM*!	u
O=Cc1cccc(OCc2ccc(Cl)c(Cl)c2)c1	x	x	5%	x	x	x
O=C(Cc1ccc(Br)cc1)NCc1ccccc1	2.9µM*	8.2µM*	43%	33	2.1µM*	2.9µM*
SMILES	DT40 TDP1 CPT	HT1080NT lethal	12-LOX inh	IL-1B inflam inh	DT40 TDP1 no CPT	HT1080 IDH1KD tx
Cc1onc(C(=O)Nc2cccnc2Cl)c1[N+](=O)[O-]	u	0%	1%	24	-13%	-3%
CCOC(=O)C1=C(C)Nc2sc(C(=O)c3ccc(F)cc3)c(N)c2C1c1ccc(C(=O)OC)cc1 (stereo not drawn)	18µM*	-3%	-20%	-10	12µM*	-15%
CC(C)(C)CN1CCN(CC#Cc2ccccc2)CC1CCO (stereo not drawn)	u	-2%	26%	13	10µM*	-3%
S=C(NCc1ccco1)Nc1ccc(Br)cn1	-21%	13%	u	56	-14%	17%
COc1ccc(CNCCc2ccc([N+](=O)[O-])cc2)c(OC)c1OC	6.5µM*	-18%	7.9µM*	-5	21µM*	-15%
Cn1ncc(C(=O)N2CCN(c3ccccc3F)CC2)c1C1CCN(C(=O)OC(C)(C)C)CC1	u	x	0%	x	-54%	x
Cc1ccccc1OCC(=O)Nc1ccc2c(c1)n(C)c(=O)n2C	u	0%	2%	-24	15µM*	-17%
CCOc1ccc2nc(NC(=O)c3nn(Cc4ccccc4)c(=O)c4ccccc34)sc2c1	x	x	9%	x	x	x
O=C1/C(=C\c2ccco2)SC(=S)N1C1CCS(=O)(=O)C1 (stereo not drawn)	23µM*	u	u	x	21µM*	u
Cn1cc(-c2cc3n(n2)CCC(=O)N3CCCC(=O)Nc2ccc(Cl)cc2)c2ccccc21	u	x	-11%	x	u	x
O=C(c1occc1-c1ccccc1)N1CCN(S(=O)(=O)c2c(F)cccc2F)CC1	x	x	12%	x	x	x
O=C(NN=C1CCCC1)c1ccc(Br)cc1	2%	0%	18%	-5	-23%	-2%
CC(=O)NC1=C(C#N)C(c2ccccc2)c2c(ccc3ccccc23)O1 (stereo not drawn)	8.2µM*	u	-22%	60	7.3µM*	15µM*
O=C(COC(=O)C12CC3CC(CC(Br)(C3)C1)C2)Nc1cccnc1Cl	u	1%	0%	-5	1%	13%
CN(C)C(=O)c1ccc2c(c1[N+](=O)[O-])C(=O)c1ccccc1C2=O	2.9µM*	-18%	-22%	-5	5.8µM*	-16%
Clc1ccc2[nH]c3c(N4CCC5(CC4)OCCO5)ncnc3c2c1	23µM*	16µM*	x	u	18µM*	8.2µM*
CCOc1ccc(CNC(=O)c2ccc3c(c2)N(Cc2ccccc2)CCS3)cc1	u	x	-11%	x	13µM*	x
